Source: the supplement of paper PMC8371130
Counter-ions that a name gives are not always drawn.

test system: HL-1; test: relative cell viability (CellTiter-Glo) vs DMSO control (% of DMSO control); higher = more viable cells; details: oxygen condition: hypoxia 48 h (1% O2) + reoxygenation 24 h; 40 nM
In short: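 One day after HL-1 mouse atrial cardiomyocytes were plated (1000 cells per well, 384-well plates) with compounds at 40, 200, 1000 or 5000 nM in 0.01% DMSO, they were transferred to a hypoxic workstation at 1% O2. After 48 h there, the cells were reoxygenated for 24 h in a normal incubator, and comparison cells stayed in normoxia throughout the same time. Cell viability was quantified with CellTiter-Glo luminescence and normalised to vehicle-treated control cells.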

SMILES | relative cell viability
O=C1NC(=O)C(c2ccccc2)(c2ccccc2)N1 [Phenytoin] | 98.3
C[N+]1(C)CCC(=C(c2ccccc2)c2ccccc2)CC1 [Diphemanil methylsulfate] | 104
COCCCC/C(=N\OCCN)c1ccc(C(F)(F)F)cc1 [Fluvoxamine maleate] | 101
O=P(O)(O)C(Cl)(Cl)P(=O)(O)O [Clodronate Disodium] | 114
CCOc1nc2cccc(C(=O)O)c2n1Cc1ccc(-c2ccccc2-c2noc(=O)[nH]2)cc1 [Azilsartan] | 104
CCCCNc1ccc(C(=O)OCCN(C)C)cc1 [Tetracaine hydrochloride] | 97.8
C=C1c2cccc(O)c2C(=O)C2=C(O)[C@]3(O)C(=O)C(C(N)=O)=C(O)[C@@H](N(C)C)[C@@H]3[C@@H](O)[C@H]12 [Methacycline hydrochloride] | 98.1
COC(=O)C1=C(C)NC(C)=C(C(=O)OC)C1c1ccccc1[N+](=O)[O-] [Nifedipine] | 96.4
CCOC(=O)[C@H](CCc1ccccc1)N[C@H]1CCc2ccccc2N(CC(=O)O)C1=O [Benazepril hydrochloride] | 102
O=C(NC[C@H]1CN(c2ccc(N3CCOCC3=O)cc2)C(=O)O1)c1ccc(Cl)s1 [Rivaroxaban] | 91.5

same assay, conditions: oxygen condition: hypoxia 48 h (1% O2) + reoxygenation 24 h; 200 nM

SMILES | relative cell viability
CCN[C@H]1C[C@H](C)S(=O)(=O)c2sc(S(N)(=O)=O)cc21 [Dorzolamide HCL] | 105
CNC[C@H](O)c1cccc(O)c1 [Phenylephrine HCl] | 108
CN(CCOc1ccc(NS(C)(=O)=O)cc1)CCc1ccc(NS(C)(=O)=O)cc1 [Dofetilide] | 99.8
O=C(O[C@H]1CN2CCC1CC2)N1CCc2ccccc2[C@@H]1c1ccccc1 [Solifenacin succinate] | 111
CCCNCC(O)COc1ccccc1C(=O)CCc1ccccc1 (centres undefined) [Propafenone] | 105
CN1CCOC(c2ccccc2)c2ccccc2C1 (centres undefined) [Nefopam HCl] | 74.3
Clc1ccc(COC(Cn2ccnc2)c2ccc(Cl)cc2Cl)cc1 (centres undefined) [Econazole nitrate] | 104
O=C1c2ccccc2C(=O)C1c1ccccc1 [Phenindione] | 105
O=C1[C@H](CC[C@H](O)c2ccc(F)cc2)[C@@H](c2ccc(O)cc2)N1c1ccc(F)cc1 [Ezetimibe] | 104
CN(C(=O)CN(CCO)CC(=O)N(C)C(C)(C)Cc1ccccc1)C(C)(C)Cc1ccccc1 [Oxethazaine] | 103
N=C(N)NC(=N)N1CCOCC1 [Moroxydine] | 98.5
O=C(O)C1(C(=O)O)CCC1.[NH2-].[NH2-].[Pt+2] [Carboplatin] | 109
OC(CCN1CCCCC1)(c1ccccc1)C1CC2C=CC1C2 (centres undefined) [Biperiden HCl] | 104
Cc1nccn1CC1CCc2c(c3ccccc3n2C)C1=O (centres undefined) [Ondansetron] | 103
CCOC(=O)c1c(C)n(C)c2ccc(O)cc12 [Mecarbinate] | 102
CC(C)NCC(O)c1ccc(NS(C)(=O)=O)cc1 (centres undefined) [Sotalol] | 98.9
CC1=C(C(=O)OC(C)C)C(c2cccc([N+](=O)[O-])c2)C(C(=O)OC2CN(C(c3ccccc3)c3ccccc3)C2)=C(N)N1 (centres undefined) [Azelnidipine] | 110
C[C@@H]1C[C@H]2[C@@H]3C[C@H](F)C4=CC(=O)C=C[C@]4(C)[C@@]3(F)[C@@H](O)C[C@]2(C)[C@@]1(O)C(=O)CO [Flumethasone] | 97.4
N#CC[C@H](C1CCCC1)n1cc(-c2ncnc3[nH]ccc23)cn1 [Ruxolitinib] | 98.9
C[N+](C)(C)C[C@H](O)CC(=O)[O-] [L-carnitine] | 104

SMILES | relative cell viability
CN1CCN(CCCN2c3ccccc3Sc3ccc(C(F)(F)F)cc32)CC1 [Trifluoperazine 2HCl] | 103
CCCCCCCCOc1ccccc1C(=O)Nc1ccc(C(=O)OCC[N+](C)(CC)CC)cc1 [Otilonium Bromide] | 107
CC(C)NC[C@H](O)COc1ccc(CCOCC2CC2)cc1 [Levobetaxolol HCl] | 102
CCN1CCC[C@H]1CNC(=O)c1cc(S(N)(=O)=O)ccc1OC [Levosulpiride] | 107
CN(C)CCN(Cc1cccs1)c1ccccn1 [Methapyrilene HCl] | 104
O=C(O)c1cc(=O)c2ccccc2o1 [Chromocarb] | 105
Cl.N=C(N)NCCC[C@H](N)C(=O)O [L-Arginine HCl] | 104
NC[C@H]1CC[C@H](C(=O)O)CC1 [Tranexamic acid] | 102
N[C@@H]1CCCCN(c2c(F)cc3c(=O)c(C(=O)O)cn(C4CC4)c3c2Cl)C1 [Besifloxacin HCl] | 99.1
O=C1NC(=O)C(c2ccccc2)(c2ccccc2)N1 [Phenytoin] | 97.9
C[N+]1(C)CCC(=C(c2ccccc2)c2ccccc2)CC1 [Diphemanil methylsulfate] | 100
COCCCC/C(=N\OCCN)c1ccc(C(F)(F)F)cc1 [Fluvoxamine maleate] | 109
O=P(O)(O)C(Cl)(Cl)P(=O)(O)O [Clodronate Disodium] | 114
CCOc1nc2cccc(C(=O)O)c2n1Cc1ccc(-c2ccccc2-c2noc(=O)[nH]2)cc1 [Azilsartan] | 108
CCCCNc1ccc(C(=O)OCCN(C)C)cc1 [Tetracaine hydrochloride] | 104
C=C1c2cccc(O)c2C(=O)C2=C(O)[C@]3(O)C(=O)C(C(N)=O)=C(O)[C@@H](N(C)C)[C@@H]3[C@@H](O)[C@H]12 [Methacycline hydrochloride] | 99.7
COC(=O)C1=C(C)NC(C)=C(C(=O)OC)C1c1ccccc1[N+](=O)[O-] [Nifedipine] | 77.6
CCOC(=O)[C@H](CCc1ccccc1)N[C@H]1CCc2ccccc2N(CC(=O)O)C1=O [Benazepril hydrochloride] | 102
O=C(NC[C@H]1CN(c2ccc(N3CCOCC3=O)cc2)C(=O)O1)c1ccc(Cl)s1 [Rivaroxaban] | 106
